Compounds with a hit are over-represented: about 2.1% of the library has one in this group of screens.
ADAM10 inh = human ADAM10 inhibitors, primary screen, biochemical, QFRET, HTS | Disintegrin and metalloproteinase domain-containing protein 10 (Homo sapiens), O14672 | inhibition, % at 7 µM | recombinant ADAM10, EDANS/DABCYL FRET peptide cleavage, 3 h | 370,000 compounds, 0.62% hits;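 active = inhibition above a per-campaign cutoff equal to the mean of compounds falling between control-based bounds plus 3 SD, cut at about 20% in these data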
PLC-gamma1 inh = PLC-gamma1 enzyme inhibitors, primary screen, biochemical, fluorescence, purified enzyme | 1-phosphatidylinositol 4,5-bisphosphate phosphodiesterase gamma-1 (Homo sapiens), P19174 | fluorogenic substrate | inhibition, % at 12.2 µM | 370,000 compounds, 0.84% hits | AID 720700, 2013; in the data active = inhibition above about 9.5%
Target sequence (P19174 whole entry, looked up): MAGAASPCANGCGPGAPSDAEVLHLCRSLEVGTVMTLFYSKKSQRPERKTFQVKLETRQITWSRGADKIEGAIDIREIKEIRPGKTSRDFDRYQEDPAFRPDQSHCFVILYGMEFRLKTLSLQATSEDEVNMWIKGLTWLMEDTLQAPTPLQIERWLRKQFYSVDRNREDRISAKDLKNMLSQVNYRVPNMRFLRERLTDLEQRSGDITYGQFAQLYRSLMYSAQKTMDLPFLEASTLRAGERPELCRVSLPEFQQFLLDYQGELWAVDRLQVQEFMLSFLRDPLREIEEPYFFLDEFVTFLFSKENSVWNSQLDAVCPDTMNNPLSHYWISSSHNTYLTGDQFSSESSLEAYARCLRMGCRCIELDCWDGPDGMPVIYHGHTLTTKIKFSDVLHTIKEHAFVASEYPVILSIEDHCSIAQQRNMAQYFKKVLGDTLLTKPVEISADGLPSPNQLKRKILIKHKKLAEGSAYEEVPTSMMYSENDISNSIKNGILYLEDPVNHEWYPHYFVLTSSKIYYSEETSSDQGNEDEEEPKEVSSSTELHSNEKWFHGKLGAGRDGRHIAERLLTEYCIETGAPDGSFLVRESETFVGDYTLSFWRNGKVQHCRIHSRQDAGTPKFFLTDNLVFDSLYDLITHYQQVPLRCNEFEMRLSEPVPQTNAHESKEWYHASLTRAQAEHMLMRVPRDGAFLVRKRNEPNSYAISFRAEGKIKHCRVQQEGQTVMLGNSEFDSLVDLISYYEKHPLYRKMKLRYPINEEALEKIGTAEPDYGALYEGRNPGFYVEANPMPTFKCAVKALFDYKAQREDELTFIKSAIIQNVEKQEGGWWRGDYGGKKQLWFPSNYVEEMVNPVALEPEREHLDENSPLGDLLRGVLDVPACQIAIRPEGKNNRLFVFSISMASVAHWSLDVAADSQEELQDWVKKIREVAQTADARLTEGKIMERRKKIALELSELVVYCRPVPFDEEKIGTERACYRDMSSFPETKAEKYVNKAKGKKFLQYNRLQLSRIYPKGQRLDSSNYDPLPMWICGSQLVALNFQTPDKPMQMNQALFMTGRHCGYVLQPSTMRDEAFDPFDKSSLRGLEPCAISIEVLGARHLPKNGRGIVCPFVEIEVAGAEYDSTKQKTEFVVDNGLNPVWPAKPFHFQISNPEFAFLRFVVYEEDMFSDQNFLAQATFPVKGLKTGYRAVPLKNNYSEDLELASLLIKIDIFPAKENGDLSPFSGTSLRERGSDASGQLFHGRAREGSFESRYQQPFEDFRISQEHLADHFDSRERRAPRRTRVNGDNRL
ADAM17 inh = ADAM17 inhibitors, primary screen, biochemical, QFRET | recombinant ADAM17, EDANS/DABCYL FRET peptide cleavage | inhibition, % at 6.95 µM | 370,000 compounds, 0.83% hits;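 active = inhibition above the mean of compounds lying between control limits plus 3 SD, set per campaign, cut at about 8.5% in these data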
Rce1 inhib = yeast Rce1p protease inhibitors, primary screen, biochemical, fluorescence, cell-free homogeneous; AID 2563, 2010; yeast membranes, quenched prenylated peptide cleavage fluorescence; CAAX prenyl protease 2 (Saccharomyces cerevisiae (strain ATCC 204508 / S288c)), Q03530; calls only; 290,000 compounds, 0.27% hits;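 active = fall in fluorescence gain of 50% or more versus controls, with final raw signal at or below 3038400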
PLC-beta3 inh = human PLC-beta3 inhibitors, primary screen, biochemical, fluorescence; 1-phosphatidylinositol 4,5-bisphosphate phosphodiesterase beta-3 (Homo sapiens), Q01970; Purified PLC-beta3, fluorogenic substrate; inhibition, % at 12.2 µM; 370,000 compounds, 0.18% hits
ADAM10 confirm = human ADAM10 inhibitors, confirmation, biochemical, QFRET, triplicate; shares compounds with ADAM10 inh; ADAM10 QFRET peptide cleavage, EDANS fluorescence; inhibition, % at 6.95 µM; 2,100 compounds, 1% hits;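 active = inhibition above about 20% chosen separately for each screening run, limit read from the data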
ADAM17 ctr = ADAM17 inhibitors, counter-screen for ADAM10 exosite inhibitor project, biochemical, QFRET, high throughput. inhibition, % at 6.95 µM. shares compounds with ADAM10 inh. 2,100 compounds, 0.5% hits. AID 743214, 2013. ADAM17 QFRET peptide cleavage, EDANS fluorescence;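 active = mean triplicate inhibition above the solvent-only control wells' mean plus 3 SD, cut at about 12% in these data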
ADAM10 ctr = ADAM10 inhibitors, counter-screen for ADAM17 exosite inhibitor project, biochemical, FRET, human ADAM10. shares compounds with ADAM17 inh. recombinant ADAM10, EDANS/DABCYL FRET peptide cleavage, 3 h. inhibition, % at 6.95 µM. 2,900 compounds, 47% hits. AID 743256, 2014;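 active = mean inhibition over the triplicate runs exceeds the activity threshold set in the earlier primary screen, cut at about 20% in these data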
ADAM17 confirm = ADAM17 inhibitors, hit retest, confirmation, biochemical, QFRET peptide cleavage; shares compounds with ADAM17 inh; recombinant ADAM17, EDANS/DABCYL QFRET peptide cleavage; inhibition, % at 6.95 µM; 2,900 compounds, 65% hits; AID 743257, 2014;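 active = mean inhibition across replicates above the hit cutoff set in the primary screen, cut at about 8.5% in these data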
PLCg1 ctr = PLC-gamma1 enzyme inhibitors, counter-screen for PLC-beta3 inhibitor project, biochemical, fluorescence; shares compounds with PLC-gamma1 inh; 3,300 compounds, 3.1% hits; purified PLC-gamma1, fluorogenic substrate; inhibition, % at 12.3 µM; in the data active = inhibition above about 9.5%
PLCbeta3 conf = PLC-beta3 inhibitor confirmation, biochemical, fluorescence, purified enzyme. 3,300 compounds, 1% hits. inhibition, % at 12.3 µM. fluorogenic substrate fluorescence. shares compounds with PLC-gamma1 inh
Of the large screens only hits and unclear results are named; the others gave an inactive call (follow-up assays come after a bar, where shown). Cut-off read from the data, not from the text of the source, unless noted: active = inhibition above about 11%; inactive = the rest.

COc1ccc(OC)c(NP(=O)(Oc2ccccc2)Oc2ccccc2)c1	ADAM10 inh 32, PLC-gamma1 inh 11, ADAM17 inh 10 | ADAM10 confirm inactive | ADAM17 ctr inactive | ADAM10 ctr inactive | ADAM17 confirm inactive | PLCg1 ctr inactive | PLCbeta3 conf inactive
O=c1[nH]c(=O)n(-c2ccccc2F)c(O)c1C=NCCC1=CCCCC1	none
CCC(c1nnnn1-c1ccc(OC)cc1)N1CCC2(CC1)C(=O)NCN2c1ccccc1 (centres undefined)	none (no result: Rce1 inhib)
COc1ccc(-n2nnnc2C(CCc2ccccc2)N2CCC3(CC2)C(=O)NCN3c2ccccc2)cc1 (centres undefined)	ADAM10 inh 28, ADAM17 inh 12 (no result: Rce1 inhib) | ADAM10 confirm inactive | ADAM17 ctr inactive | ADAM10 ctr 33 | ADAM17 confirm 18
CCCC1CCCCC12C(=O)NC(=O)NC2=O (centres undefined)	none (no result: Rce1 inhib)
CC(C)c1ccc(C(c2c(O)c3ccccc3oc2=O)c2c(O)c3ccccc3oc2=O)cc1	ADAM10 inh 23, ADAM17 inh 9.6 (no result: Rce1 inhib) | ADAM10 confirm inactive | ADAM17 ctr inactive | ADAM10 ctr 34 | ADAM17 confirm 23
CC1=CC(C)CC(C)OC(=O)CC(c2ccc(O)cc2)NC(=O)C(Cc2c(Br)[nH]c3ccccc23)N(C)C(=O)C(C)NC(=O)C(C)C1 (centres undefined)	ADAM10 inh 25, ADAM17 inh 8.9 (no result: Rce1 inhib) | ADAM10 confirm inactive | ADAM17 ctr inactive | ADAM10 ctr 30 | ADAM17 confirm 18
COC(=O)C1=C(c2ccc(-c3ccccc3)c(F)c2)C[C@@H]2CC[C@H]1N2C(=O)NCCOc1ccccc1	ADAM10 inh 38, PLC-gamma1 inh 10, ADAM17 inh 18 (no result: Rce1 inhib) | ADAM10 confirm inactive | ADAM17 ctr inactive | ADAM10 ctr 38 | ADAM17 confirm 19 | PLCg1 ctr inactive | PLCbeta3 conf inactive
Oc1ccc(O)c2c1C1(Cl)C(Cl)=C(Cl)C2(Cl)C1(Cl)Cl	ADAM10 inh 41, ADAM17 inh 15 (no result: Rce1 inhib) | ADAM10 confirm inactive | ADAM17 ctr inactive | ADAM10 ctr 29 | ADAM17 confirm 14
COc1ccc(NP(=O)(Oc2ccc(Cl)cc2)Oc2ccc(Cl)cc2)cc1OC	ADAM10 inh 23, ADAM17 inh 12 | ADAM10 confirm inactive | ADAM17 ctr inactive | ADAM10 ctr 41 | ADAM17 confirm 17
COCCNC(=O)N1[C@H]2CC[C@@H]1C(C(=O)OC)=C(c1ccc(-c3ccccc3)c(F)c1)C2	none (no result: Rce1 inhib)
O=C1OCCC1NC1=NCCC1 (centres undefined)	none
BrCC(Br)C1CCC(Br)C(Br)C1 (centres undefined)	none (no result: Rce1 inhib)
